About 8,600 (12%) of roughly 69,000 compounds showed an effect of 50% or more. The sample holds strong results, similar compounds and a random draw of the others, so the mix is not that of the screen.
These molecules were tested on Plasmodium berghei (assay: Screen against P. berghei liver stage (PbLuc), transformed with Luciferase, at 10uM). Settings: tested at 10 uM.
Type: functional, HepG2

Row | Structure (SMILES) | INHIBITION [%]
1 | Cc1ccccc1-c1noc(CN2CCC(N3CCNC3=O)CC2)n1 | 88.2
2 | Fc1cccc(Cl)c1CNCCOc1ccccn1 | 27
3 | FC(F)(F)c1cccc(OC2CCN(Cc3ncc[nH]3)CC2)c1 | 79.7
4 | COc1cc(C2CC(=O)NCc3nc4sccn4c32)cc(OC)c1O (stereo not given) | 39.3
5 | CCS(=O)(=O)N1Cc2c(Cn3ccnc3)nn(C)c2C1 | 26.5
6 | Cc1cc(-c2cc(S(=O)(=O)N3C[C@H](C4CC4)[C@@H](N)C3)c(C)s2)on1 | 45.3
7 | COC(=O)c1cccn1C1CCN(CCN2C(=O)CCC2=O)CC1 | 1.75
8 | Cc1ncccc1NC(=O)[C@H]1C[C@@H]2CCN(Cc3ccsc3)C[C@H]2O1 | 75.4
9 | CC(=O)N1CCC2(CCN(Cc3ccccn3)C2=O)C1 (stereo not given) | -20.1
10 | O=C(O)c1ccnc(-c2ccnc(N3CCC(F)(F)CC3)n2)c1 | 30.3
11 | CSCC[C@@H](CO)Nc1ccc(-c2nc(-c3ccccc3F)no2)cn1 | 76.8
12 | CCCOC(C)Cn1ccc2[nH]c(=O)c(C#N)cc2c1=O (stereo not given) | 71.8
13 | O=C([C@H]1CCS(=O)(=O)[C@@H]2CN(Cc3ccc(F)cc3)C[C@H]12)N1CCCC1 | 12.7
14 | NC(=O)C1CCN(C(=O)c2ccn(-c3ccc(F)cc3)n2)C1 (stereo not given) | 16.1
15 | CCc1nnc(Nc2cc(C)nc(C3CCN(c4ncccn4)C3)n2)s1 (stereo not given) | -11.4
16 | CN1CCC(CNC(=O)NCc2ccc(F)cc2)CC1 | -33
17 | c1ccc2oc(CN3CCOC(Cn4cccn4)C3)nc2c1 (stereo not given) | -51.5
18 | O=C(c1cnc2c(cnn2C2CCCC2)c1)N1CCCSCC1 | 36.1
19 | COC(=O)[C@H](C)NC(=O)c1cnc(Cc2ccc(F)cc2)s1 | 51.7
20 | Cc1nc(C2CCCN(c3ncc(Br)cn3)C2)no1 (stereo not given) | 19.8
21 | CC(C)N1CCC2(CC1)CC(NS(C)(=O)=O)c1ccccc1O2 (stereo not given) | -12.2
22 | CN(C)CC(=O)N1CCc2sc(C(=O)N3CCOCC3)cc21 | 43

Row | Structure (SMILES) | INHIBITION [%]
23 | COc1ccc(Cl)cc1NCC(=O)NCc1cccnc1OC | -12.2
24 | CN1C(=O)CC(c2ccccc2)C12CCN(CC1CC1)CC2 (stereo not given) | -40.5
25 | COCc1cc(N2CCOC(c3ccc(Cl)c(Cl)c3)C2)ncn1 (stereo not given) | 63.1
26 | CCC(c1ccccc1)N1CCN(C(=O)c2cc(C(N)=O)c[nH]2)CC1 (stereo not given) | -23.1
27 | O=C1O[C@@H]2CN(Cc3ccccn3)C[C@@H]2N1CCCc1ccc(F)cc1 | 15.1
28 | O=C(CCCn1cncn1)NC1(c2ccc(Cl)cc2)CCC1 | 61.3
29 | COCCc1noc(CN(C)C2CCCN(c3cccnn3)C2)n1 (stereo not given) | 9.54
30 | COCCO[C@H]1CCN(C(=O)C2CCOCC2)[C@H]1Cc1ccncc1 | 26.7
31 | c1nc(N2CCCC(Cn3cncn3)C2)c2sccc2n1 (stereo not given) | 85.4
32 | O=C(Nc1ccccc1)N1CC(C(=O)N2CCCC2)C2(CCOCC2)C1 (stereo not given) | -9.71
33 | O=C(c1cnc(-c2cnccn2)s1)N1CCCC1Cn1cccn1 (stereo not given) | -21.5
34 | CN(Cc1ccccc1)C(=O)CCS(=O)(=O)c1ccc2c(c1)OCCO2 | 41.4
35 | CN(Cc1cnn(C)c1)C(=O)NCc1nnc2n1CCC2 | -22.6
36 | O=C1CCC2(CCOC2)CN1Cc1nncn1CCc1ccccc1 (stereo not given) | 10.1
37 | COc1ccccc1-c1nc(C(=O)N2CCOCC2)n2ccncc12 | 32.5
38 | COCCOCC(=O)Nc1ccc(F)cc1C | 55.4
39 | CNS(=O)(=O)c1ccc(C(=O)Nc2ccc3c(c2)C(=O)NC3)cc1 | -5.26
40 | Cc1cc(N(C)C)nc(NCCn2cccn2)n1 | -24.4
41 | CC(c1nnc(-c2cccs2)o1)N1CCn2c(nnc2C2CC2)C1 (stereo not given) | 51.5
42 | Cc1cnn(CC2CN(C=C3NN=C(c4occc4C)O3)CCO2)c1 (stereo not given) | 13.3
43 | Cc1cnc(NCc2csc(C(C)C)n2)nc1-c1cnn(C)c1 | 58.5
44 | CCCc1n[nH]c(C2CN(CCC(F)(F)F)CCO2)n1 (stereo not given) | 29.7

Row | Structure (SMILES) | INHIBITION [%]
45 | Cc1nc(C)n(CC2CCCN(c3ccc(C#N)cn3)C2)n1 (stereo not given) | -10.6
46 | O=C1COC2(CCN(Cc3ccoc3)CC2)CN1c1ccsc1 | 52.9
47 | Cc1cc(CNCc2c(C(C)C)nn(C)c2N2CCOCC2)no1 | 28.8
48 | c1ccc(CN2CCC3(CC2)CCN(Cc2cccs2)C3)nc1 | -4.27
49 | Cc1[nH]c2ccccc2c1-c1ccnc(NC[C@H](O)CO)n1 | 27.8
50 | COCC1CN(Cc2ccc(F)cc2)Cc2nn(C)cc21 (stereo not given) | 8.93
51 | COC(=O)c1ccc(C)c(N2CCNC2=O)c1 | 34
52 | CCc1c(C)sc2ncnc(N3C[C@H](O)[C@@H](N4CCCC4)C3)c12 | 48.5
53 | Cn1cccc1C(=O)NC[C@]12COC[C@H]1CN(Cc1nccs1)C2 | -30.6
54 | CNC(=O)[C@H]1C[C@@H]2CN(C(=O)c3ccc(C)nc3)C[C@@H]2N1C(C)C | 11.3
55 | Cc1ccc(C(=O)NCCSCc2cccs2)cn1 | 8.75
56 | CC(C)C(=O)N1CCCC2(CC(C(=O)NCc3cccnc3)=NO2)C1 (stereo not given) | 8.67
57 | Cc1cccc(=O)n1CCCNc1nc(N(C)C)nc2c1CCNC2 | 10.9
58 | Cc1nn(C)c(C)c1S(=O)(=O)NCCn1ccc(-c2cccs2)n1 | 63.1
59 | Cc1cc(C)nc(N2CCC(C(=O)Nc3n[nH]c(CC(C)C)n3)CC2)n1 | 4.93
60 | COc1ccc(OCCNC(=O)CN(C)Cc2nnc(C)n2C)cc1 | -10.8
61 | COC1[C@@H]2CC[C@H]1CN(c1nc(C)nc3ccsc13)C2 (stereo not given in full) | 43
62 | CC(C)CCN1CCNC(=O)C1CC(=O)NCCc1cc(O)ncn1 (stereo not given) | 12.8
63 | CC(C)Cc1noc(CN(C)c2cc(C(C)C)nc3ccnn23)n1 | 23.5
64 | Cc1cc(CN2CCN(C(=O)NC(C)Cn3cccn3)CC2)no1 (stereo not given) | -17.78
65 | CN(C)CC(=O)N1Cc2nc(C(=O)N3CCCN(C)CC3)oc2C1 | -2.26
66 | CC(C)(C)c1coc([C@@H]2COCCN2Cc2ccccc2)n1 | 3.25

Row | Structure (SMILES) | INHIBITION [%]
67 | Cc1noc(C)c1-c1nc(N(C)CCN(C)C)ncc1-c1cnccn1 | 2.71
68 | COCCN1CCN(CC(C)(O)c2cccc(C(F)(F)F)c2)CC1 (stereo not given) | 37.3
69 | CCN1CCC2(CC1)CC(NC(=O)c1ccnnc1)c1ccccc12 (stereo not given) | -9.42
70 | CN(C(=O)Nc1ccncc1)C1CCN(c2ccc(Cl)cc2)CC1 | 83.1
71 | Cc1ccc(NC(=O)NCCn2cnc(C)c(C)c2=O)cc1F | -16.4
72 | CC(C)Nc1cc(N2CCC(n3cc(C4CCCC4)nn3)CC2)ncn1 | 16.1
73 | CN(C)C(=O)[C@H]1C[C@@H]2CCN(Cc3ccoc3)C[C@@H]2O1 | 34
74 | Cc1ccc(CN(Cc2ccccn2)C(=O)CCC2CCCN(C)C2)s1 (stereo not given) | 49
75 | N[C@@H]1c2ccccc2C2(CCN(C(=O)c3ccc(=O)[nH]c3)CC2)[C@H]1O | 4.795
76 | COc1ccc(CN2CC[C@@]3(C2)[C@H](O)CN(C)S3(=O)=O)cc1F | 20.7
77 | COc1ccc(F)cc1CN1CCCC(c2cc(C(N)=O)[nH]n2)C1 (stereo not given) | -2.42
78 | CCCS(=O)(=O)NCc1nc(C)cc(N2CCCC2)n1 | 56.6
79 | Fc1cccc(N2CCOC3(CCCN(c4nncs4)C3)C2)c1 (stereo not given) | -22.5
80 | Cn1ccnc1CN1C[C@@H]2[C@@H](C1)OCC(=O)N2CC1CCCC1 | 39.8
81 | CCN(Cc1c(C)nn(CC)c1C)S(=O)(=O)c1cnn(C)c1C | 38.3
82 | CCOCCSc1nnc(-c2cn(CC)nc2OCC)n1C | 1.95
83 | CCS(=O)(=O)N1C[C@H]2CN(Cc3cccc(F)c3)C(=O)[C@H]2C1 | 3.58
84 | O=C(NCC1CC1)[C@@H]1CCO[C@@H]2CCN(Cc3ccco3)C[C@H]21 | -22.8
85 | COc1ccc(C(=O)N2C[C@@H]3CC[C@H]2CN(C)C3)cc1Cl | 32.3
86 | FC(F)(F)c1cc(N2CCc3ncnc(NC4CC4)c3CC2)ncn1 | -31.6
87 | CNc1cncc(C2CCCN2C(=O)c2ccc3oc(C)cc3c2)n1 (stereo not given) | 6.81
88 | Cc1nc(CN2CCC(c3nc4cc(Cl)ccc4o3)CC2)oc1C | -6.88

Row | Structure (SMILES) | INHIBITION [%]
89 | CC(=O)N(C)Cc1ncn2c1CN(C(=O)CC1CC1)CCC2 | -31.2
90 | Cc1cccc(Cn2cc(C)c(N)n2)c1 | 2.6
91 | CC(C)c1nc(CN(C)C2CCN(CCn3cc(C#N)cn3)C2)no1 (stereo not given) | 29.2
92 | Cn1ncc(-c2cc(-c3cccc(O)c3)nc(N)c2C#N)c1C1CC1 | 80
93 | OC(COc1ccc(F)cc1)CN1CCC(Cn2cccn2)CC1 (stereo not given) | 22.9
94 | Cc1cccc(N2CCC(N3CCCC4(CN(C)C(=O)O4)C3)CC2)c1C (stereo not given) | 36.7
95 | CCOc1cc(CN(C)CCOC)ccc1OC(F)F | 43.5
96 | O=C1Nc2ccccc2NC12CCN(Cc1nnc(C3CC3)o1)CC2 | 56.1
97 | O=C(NCc1ccco1)N1CCCCC1c1nc(-c2ccncc2)no1 (stereo not given) | -31
98 | CC(C)c1cc(NC(=O)CN2CCC(N3CCCCC3)CC2)on1 | 74.1
99 | CCOC(=O)[C@@H]1[C@@H](c2ccccc2)CN2CCN(C(=O)N(C)C)C[C@H]12 | 32.1
100 | CC(C)NC1CCN(CCc2ccc3c(c2)CCO3)CC1 | 35.1
101 | Cc1ccc(NC2CCN(C(=O)c3ccc(F)c(C)c3)CC2)nn1 | 47.1
102 | O=C(Nc1ccccc1OCCc1ccccn1)N1CCOCC1 | -98.1
103 | CCN(C)C[C@@H]1CN(Cc2cccc(Cl)c2)C[C@@H]1CO | 43.3
104 | COC[C@]1(O)CCN(Cc2cnc(N3CCOCC3)nc2)CC1(C)C | 32.3
105 | CC(CCc1ccc(F)c(F)c1)NS(=O)(=O)Cc1ccon1 (stereo not given) | 53.5
106 | Cc1cccc(-n2cc3[nH]c(=O)n(Cc4cccc(F)c4)n3c2=O)c1 | 25.2
107 | CC(C)N1CCC(c2cc(C(F)(F)F)n3ccnc3n2)CC1 | 15.9
108 | CC(C)SCC(=O)N1CCCn2nc(C(=O)Nc3ccccc3)cc2C1 | -59.9
109 | CCn1cnnc1CNC(=O)c1cc(Cl)ccc1F | 56.4
110 | CCCn1cc(NC(=O)Nc2ccc(F)c(C(=O)NC)c2)cn1 | 11.3

— ChEMBL document CHEMBL4513216, “Probing the Open Global Health Chemical Diversity Library for Multistage-Active Starting Points for Next-Generation Antimalarials” (ACS Infect Dis, 2020)
